Article PMC4336329 (PLoS ONE, 2015)
Hit rate of the full screen: of about 310,000 compounds, about 14,000 (4.5%) showed an effect of 50% or more. The effect is printed as a negative number. The full list was thinned out, with strong results kept by preference.

What follows are molecules tested against human ether-à-go-go-related gene (hERG) potassium channel (human, UniProt Q12809) (assay: primary screen, population patch clamp on CHO cells stably expressing hERG; higher = less effect of the substance).
Chain of human ether-à-go-go-related gene (hERG) potassium channel (Q12809 whole entry, looked up): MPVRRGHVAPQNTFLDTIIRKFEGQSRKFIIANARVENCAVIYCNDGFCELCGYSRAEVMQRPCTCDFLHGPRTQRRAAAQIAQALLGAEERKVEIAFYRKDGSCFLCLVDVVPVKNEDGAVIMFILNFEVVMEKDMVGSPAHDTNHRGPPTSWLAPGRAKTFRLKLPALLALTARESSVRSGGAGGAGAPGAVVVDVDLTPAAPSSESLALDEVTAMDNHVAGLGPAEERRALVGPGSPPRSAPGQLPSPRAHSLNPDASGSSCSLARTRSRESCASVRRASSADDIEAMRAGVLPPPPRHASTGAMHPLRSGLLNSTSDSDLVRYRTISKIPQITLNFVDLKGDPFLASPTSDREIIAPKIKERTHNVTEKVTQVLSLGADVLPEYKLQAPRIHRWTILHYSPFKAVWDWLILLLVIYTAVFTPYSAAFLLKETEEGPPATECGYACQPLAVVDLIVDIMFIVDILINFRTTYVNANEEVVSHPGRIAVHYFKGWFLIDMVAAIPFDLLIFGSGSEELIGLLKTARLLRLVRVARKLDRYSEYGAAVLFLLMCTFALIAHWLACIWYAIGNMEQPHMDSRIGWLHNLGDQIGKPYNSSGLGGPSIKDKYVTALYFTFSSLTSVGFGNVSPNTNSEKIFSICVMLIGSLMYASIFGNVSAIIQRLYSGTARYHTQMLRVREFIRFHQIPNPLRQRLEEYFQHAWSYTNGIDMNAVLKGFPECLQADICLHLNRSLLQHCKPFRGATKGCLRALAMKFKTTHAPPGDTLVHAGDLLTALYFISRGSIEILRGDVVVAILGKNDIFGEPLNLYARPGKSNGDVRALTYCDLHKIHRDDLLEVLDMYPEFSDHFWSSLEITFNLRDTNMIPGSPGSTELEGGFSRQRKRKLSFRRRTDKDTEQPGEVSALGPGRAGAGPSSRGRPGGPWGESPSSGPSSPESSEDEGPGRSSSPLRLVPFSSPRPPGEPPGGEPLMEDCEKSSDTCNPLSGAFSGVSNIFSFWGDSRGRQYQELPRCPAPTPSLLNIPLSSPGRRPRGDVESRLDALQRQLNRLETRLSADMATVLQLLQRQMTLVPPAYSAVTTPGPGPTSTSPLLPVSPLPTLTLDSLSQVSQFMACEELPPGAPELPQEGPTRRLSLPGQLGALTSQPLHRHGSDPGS
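Further: peak tail current of the secondary pulse compared with the same well before compound.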

SMILES	hERG current change (%, negative = inhibition) at 10uM
CC(=O)N1CCN(c2ccc(NC(=O)c3ccc([N+](=O)[O-])o3)cc2Cl)CC1	-50%
CCOC(=O)c1c(NC(=O)c2cccc(N3C(=O)CCC3=O)c2)sc(C)c1C	5.4%
O=C(NCc1cccs1)Nc1ccc(Cl)cc1	-21.2%
O=C(O)CN1CCN(Cc2ccccc2F)C1=O	24.7%
CCC(C)C(NC(=O)OCc1ccccc1)C(=O)NCC(c1ccccc1)N(C)C (centres unmarked)	-7.1%
CC(=O)Nc1cc(C(=O)N2CCN(C)CC2)ccc1Sc1ccc(C)cc1	-13.5%
COC(=O)[C@H](CCSC)NC(=O)Nc1ccc(C)c(C)c1	-83.6%
Br.COCCn1c(-c2ccccc2)csc1=Nc1cccnc1	-68.3%
O=C(CNC(=S)N(CCCN1CCOCC1)Cc1cccs1)NCc1ccccc1Cl	-54.2%
O=C(NCCCl)Nc1cc([N+](=O)[O-])ccc1Cl	16.9%
Cc1cc(C)n(C(=O)CNC(=O)C2COc3ccccc3O2)n1 (centres unmarked)	14.5%
COCCCN(C(=O)c1ccco1)c1nc(-c2ccc(OC)cc2)cs1	1.81%
CCn1c(C(C)NC(=O)c2cccc(C)c2)nc2ccccc21 (centres unmarked)	-19.6%
CCN1CCN(c2c(Cl)cccc2NC(=O)c2ccc(Br)o2)CC1	-73.6%
C[n+]1cc(-c2ccccc2)n2c1CCCCC2.[I-]	4.03%
CCOc1ccc(CCNc2cc(C)nc3ncnn23)cc1OCC	-5%
CCOC(=O)N1CCC(N(CCCOC)C(=O)Nc2ccc(CC)cc2)CC1	-48.6%
CCc1nc2ccccc2n1Cc1ccc(F)cc1	-0.73%
CCOCCCN(C)C1CCN(C(=O)c2oc3ccccc3c2NC(=O)Cc2ccc([N+](=O)[O-])cc2)CC1	-81.5%
Cc1ccc(OCC(=O)Nc2ccc(C(N)=O)cc2)cc1	16.5%
Cc1ccc(Cn2c(SCCN3CCCCC3)nc3c2c(=O)[nH]c(=O)n3C)cc1	-74.1%

SMILES	hERG current change (%, negative = inhibition) at 10uM
CC(=O)NCCC(=O)Nc1cc(S(=O)(=O)N2CCOCC2)ccc1Oc1ccccc1	-8.45%
Cn1cnc2c(oc3ccccc32)c1=O	9.26%
Cc1nccnc1Sc1ccccc1	22.4%
Cc1ccc(NC(=S)N(CCCN2CCCC2)Cc2cccn2Cc2ccc(Cl)cc2)cc1	-22.9%
O=C(NCCN1CCc2ccccc2C1)Nc1ccc([N+](=O)[O-])cc1	-70.1%
CC1CN(S(=O)(=O)c2cccs2)CC(C)O1 (centres unmarked)	-3.7%
CCc1ccc(NC(=O)C2CCN(S(=O)(=O)c3ccc4[nH]c(=O)ccc4c3)CC2)cc1	3.6%
COc1ccc(C2C(C(=O)N3CCCC3)CC(=O)N2c2ccc(OC)cc2)cc1 (centres unmarked)	0.91%
Cn1c(=O)n(C)c2cc(NC(=O)CSc3ccccc3)ccc21	4.01%
COc1cc(OC)c(C(=O)Nc2cc(Cl)ccc2-n2cncn2)cc1OC	-55%
CCCCCn1c(SCC(=O)OCC)nc2cc(C(=O)NCc3ccco3)ccc2c1=O	2.51%
CCN1C(=O)[C@H]2[C@@H](c3ccc(SC4CCCCC4)c(OC)c3)N3CCCC[C@@]3(C(=O)OC)[C@H]2C1=O.O=C(O)C(F)(F)F	13%
COc1ccc(C(=O)CN2C3=NCCCN3c3ccccc32)cc1OC	-36.5%
N#Cc1cccnc1N1CCN(C(=O)c2cccc3c2C(=O)c2ccc(Cl)cc2S3(=O)=O)CC1	-56.6%
O=c1[nH]c(=S)n(CCC2=CCCCC2)c(O)c1C=NCCCn1ccnc1	-69.3%
CN1CCN(C(=S)NC(=O)c2ccccc2Br)CC1	11.2%
O=C(CN1C(=O)NC2(CCCc3ccccc32)C1=O)N1CCc2ccccc2C1 (centres unmarked)	-17.3%
Cc1ccc(NC(=O)CSCC(=O)NC2(C)CCS(=O)(=O)C2)cc1 (centres unmarked)	5.44%
Clc1ccccc1Cc1noc(CN2CCCCC2CCc2ccccn2)n1 (centres unmarked)	-29.4%
COc1ccc(C)cc1S(=O)(=O)N(C)CC(=O)N1CCCC1	13.2%
CCOc1cc2c(cc1OCC)-n1cccc1C(c1ccc(OC)c(OC)c1)NC2.Cl (centres unmarked)	-30.2%

SMILES	hERG current change (%, negative = inhibition) at 10uM
Cc1c(NC(=O)CN2CCN(c3ccc(O)cc3)CC2)c(=O)n(-c2ccccc2)n1C	21%
O=C(/C=C/c1ccc(F)cc1)N1CCN(Cc2ccccc2)CC1	-40.6%
O=C(O)CNC(=O)c1ccccc1Br	9.63%
O=C(CCSc1ccc(Cl)cc1)N1CCCCCC1	-4.88%
CCOC(=O)N1CCN(Cc2nc(-c3ccccc3)no2)CC1	2%
COc1ccc(C(=O)C2CCCN(Cc3c(O)cccc3OC)C2)cc1OC (centres unmarked)	-63.1%
CCOc1ccccc1CN1CCN(Cc2ccc3cccc(OC)c3n2)CC1CCO (centres unmarked)	-55.5%
CCN1CCN(c2ccc(NC(=O)c3ccco3)cc2Cl)CC1	-4.06%
CCCCCCSc1ccc([C@H]2N[C@@](Cc3ccccc3)(C(=O)OC)[C@H]3C(=O)N(C)C(=O)[C@@H]23)cc1OC.O=C(O)C(F)(F)F	5.93%
O=C(c1ccc(Cl)cc1)c1ccc(OCC(O)CN2CCCCC2)cc1 (centres unmarked)	-75.1%
CCOC(=O)N1CCC(N2Cc3cccc(C(=O)Nc4ccc(OCC)cc4)c3C2=O)CC1	9.07%
COc1ccc(S(=O)(=O)N2CCCCCC2)cc1C(=O)N1CCN(c2ccccc2C)CC1	-48%
O=C1CSC(c2cccnc2)N1c1cccc(Cl)c1 (centres unmarked)	-1.13%
COc1cc(S(=O)(=O)N(CCc2ccccc2)Cc2cccs2)ccc1-n1cnnn1	-3.57%
O=C(N/N=C\c1cccc(F)c1)c1ccc(Cn2cc(Br)c([N+](=O)[O-])n2)o1	-33.9%
O=C(O)c1ccc(N/N=C/c2ccc(OC(=O)c3ccccc3Cl)cc2)cc1	-56%
O=C(CN1C(=O)c2cccc3cccc1c23)NCc1ccc2c(c1)OCO2	-13.2%
CCC1CCCCN1CCCNC(=O)c1ccc2c(c1)c(C)c(C)n2C (centres unmarked)	-35%
CCOC(=O)c1ccc(P(=O)(c2ccccc2)c2ccccc2)cc1	-18.2%
CCn1c(SC)nnc1C1CCN(S(=O)(=O)c2ccc(OC)cc2)CC1	-4.3%
CN1CCN(S(=O)(=O)c2cccc(C(=O)Nc3sccc3C#N)c2)CC1	-5.03%

SMILES	hERG current change (%, negative = inhibition) at 10uM
CCC(C)NCCOCCSc1ccc(Cl)cc1.O=C(O)C(=O)O (centres unmarked)	-46.9%
C=CCN1CC(c2nc3ccccc3n2Cc2cccc3ccccc23)CC1=O (centres unmarked)	-24.2%
CC12CC3(C)CC(C)(C1)CC(C(=O)NC(=S)NC(C)(C)C)(C2)C3	13.3%
O=C(Nc1ccc(C(=O)O)cc1)/C(=C\c1ccco1)NC(=O)c1ccccc1	21.2%
O=C(NCCO)c1ccc2[nH]c3c(c2c1)CCCC3	-0.0914%
O=C1c2ccc(Oc3ccc4c(c3)C(=O)N(CCCCO)C4=O)cc2C(=O)N1CCCCO	-24.1%
COc1ccc(CCC(=O)Nc2ccc(S(=O)(=O)N3CCCC3)cc2)cc1OC	-11.8%
CC(C)CC12CN3CCN(CC(C3)C1O)C2 (centres unmarked)	-1.15%
O=c1[nH]c(-c2ccc(Cl)cc2)cs1	9.25%
c1ccc(-c2oc3ncnc(NCCN4CCOCC4)c3c2-c2ccccc2)cc1	-21.3%
CCOC(=O)C1CCN(C(=O)CCc2c(C)nc3cc(-c4ccccc4)nn3c2C)CC1	-78.5%
CCOC(=O)c1ccc2cccc(C)n2c1=O	3.05%
O=C(O)c1ccccc1OC(=O)C12CC3CC(CC(C3)C1)C2	18.1%
CC(=O)c1ccc(OCC(O)CN2CCN(Cc3ccccc3)CC2)cc1.Cl (centres unmarked)	-48.2%
O=C(NCCc1ccc(Cl)cc1)C1CCN(S(=O)(=O)N2CCCC2)CC1	-52.3%
Cc1cc(NC(=O)COc2ccccc2C)ccc1NC(=O)c1cccs1	0.541%
C=CC(C)(C)c1[nH]cnc1/C=C1\NC(=O)C(C(C)C)NC1=O (centres unmarked)	3.54%
Cn1c(=O)cc(OCC(=O)N2CCN(C3CCCCC3)CC2)c2ccccc21	-18.6%
CCN(CC)CCC(c1cc(OC)c(OC)c(OC)c1)c1c(OC)cc(OC)c2c(-c3ccccc3)cc(=O)oc12 (centres unmarked)	-16.8%
COc1ccc(CNc2cc([N+](=O)[O-])ccc2OC)cc1	-1.02%
